GCN5L2 inh: GCN5L2 (KAT2A) acetyltransferase inhibition; AID 504327; Potency, µM (highest dose often 58.9 µM), for the others: top-dose activity change, negative = inhibition, most hits filed as inhibitors; hit rate 0.21% among 390,000; Q92830; GCN5L2 HAT assay, ThioGlo1 CoA-SH fluorescence; also: % is scaled to controls: 0 for no effect and ±100 for the full control effect
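ThioGlo1-coupled HAT assay: 20nM GCN5L2, 70uM acetyl-CoA, 75uM H3(1-25) peptide, pH 7.5. Fluorescence read at 340/540nm at start and after 20 min at room temperature.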
Mito fusion yeast: inhibitors of mitochondrial division or activators of mitochondrial fusion. S. cerevisiae fusion-defective mutant growth rescue, CellTiterGlo 48 h. Potency, µM (top dose mostly 46.1 µM), for inactives: at the highest dose growth rescue (activation), hits mostly activators. hit rate 0.23% among 320,000. AID 485298; also: % of control where 0% means no effect; nearly all actives have a fitted effect of over 45% in size
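Temperature-sensitive fusion-defective S. cerevisiae (e.g. fzo1-1, mgm1-5) were grown with compound in YPEG medium (3% ethanol, 3% glycerol) for 48 hours at 37C. Growth rescue was measured as viability by CellTiterGlo luminescence after 10 minutes at ambient.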
PLK1 PBD inh: PLK1 (human) polo-box domain binding inhibition | Potency, µM, without a hit: max response, negative = inhibition, most hits filed as inhibitors | hit rate 2.8% among 360,000 | Plk1 PBD binding of FITC phosphopeptide, fluorescence polarization; also: series mostly up to about 57 µM; % is scaled to controls: 0 for no effect and ±100 for the full control effect; nearly all actives have a fitted effect of over 65% in size
GLS inh: blocks human kidney-isoform glutaminase activity | O94925 | GLS enzymatic activity, qHTS titration | Potency, µM (highest dose often 45.5 µM), for inactives: at the highest dose activity change, negative = inhibition, actives largely listed as inhibitors | hit rate 0.21% among 410,000 | AID 624170; also: % is scaled to controls: 0 for no effect and ±100 for the full control effect
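Two-point fluorescence kinetic (t0, 30 min RT) for hKGA; glutamate detected via glutamate oxidase–HRP–Amplex Red. Substrate: 1 mM L-glutamine solution; buffer 45 mM KH2PO4, pH 8.2.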
PKM2 act: activators of human pyruvate kinase M2. P14618. purified PKM2, Kinase-Glo ATP luminescence, activation; response scale: 0% is enzyme alone, no compound. Potency, µM (titrated, usually from 57.5 µM), for inactives: at the highest dose activation, actives largely listed as activators. hit rate 0.34% among 260,000; also: % is scaled to controls: 0 for no effect and ±100 for the full control effect; nearly all actives have a fitted effect of over 55% in size
Target sequence (P14618 whole entry, looked up): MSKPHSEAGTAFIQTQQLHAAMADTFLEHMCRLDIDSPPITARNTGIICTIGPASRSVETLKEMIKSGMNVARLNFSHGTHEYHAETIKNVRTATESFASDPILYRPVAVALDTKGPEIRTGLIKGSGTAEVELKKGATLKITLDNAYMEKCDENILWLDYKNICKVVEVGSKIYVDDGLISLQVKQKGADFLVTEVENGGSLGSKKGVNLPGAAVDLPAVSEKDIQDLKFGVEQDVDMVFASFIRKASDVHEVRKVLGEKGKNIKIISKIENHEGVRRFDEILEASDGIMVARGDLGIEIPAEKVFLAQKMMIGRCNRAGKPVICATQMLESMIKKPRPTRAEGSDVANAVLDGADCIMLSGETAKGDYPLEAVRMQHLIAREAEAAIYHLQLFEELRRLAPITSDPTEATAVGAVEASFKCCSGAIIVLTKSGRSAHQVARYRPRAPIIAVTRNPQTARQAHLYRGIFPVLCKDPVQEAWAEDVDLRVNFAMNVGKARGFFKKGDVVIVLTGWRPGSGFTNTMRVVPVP
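Kinase-Glo luminescence reports ATP generated from ADP (0.1 mM) and PEP (0.5 mM) by purified hPK-M2 after 1 h at room temperature, pH 7.2 imidazole buffer; intermediate enzyme activity allows detecting inhibitors and activators.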
VDR inhibitor: vitamin D3 receptor (human) inhibition; P11473; VDR-SRC2-3 peptide fluorescence polarization, 2 h; Potency, µM, for the others: max response, negative = inhibition, most hits filed as inhibitors; hit rate 0.93% among 400,000; AID 504847; also: % is scaled to controls: 0 for no effect and ±100 for the full control effect
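FP read-out; VDR + SRC2-3 coactivator peptide; 23 nl compound by pintool; 2 h RT incubation; reagents held at 4 deg C, protected from light.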
* marks the source's active call; other numbers are inactive results; ? = inconclusive; . = not tested or not shown; ! = repeats disagree; [ ] = another dose, or the depositor's remark. Only some compounds are listed: those with a hit (about 3.4% of all), similar ones and a draw of the others. Calls follow the shape of the dose curve; as a rule, active = well fitted curve in the direction sought with a large enough effect; inconclusive = small, poorly fitted or top-dose-only effect, or another doubt; inactive = no such curve, though single readings can be large; an effect the other way counts as inactive or inconclusive. Potency is read from the fitted curve at half-maximal effect.

SMILES	GCN5L2 inh	Mito fusion yeast	PLK1 PBD inh	GLS inh	PKM2 act	VDR inhibitor
CCNC(=O)NC(=O)COC(=O)c1ccccc1SCC(=O)NC(=O)NCC	-10%	?	2.7µM*	?	-20%	?
CCC(C(=O)OCC(=O)NC(=O)c1ccccc1)c1ccccc1 (stereo not drawn)	-3%	6%	-1%	-2%	.	-13%
Cc1ccc(Nc2nc(NCCO)nc3c2cnn3C)cc1Cl	-4%	20%	19µM*	54%	.	?
CCN(CC)c1ccc(C(=S)NC2CCCCC2)cc1	3%	-4%	24µM*	19%	-5%	?
CC(C)C1CC(O)(C2(O)CCCCC2)ON1 (stereo not drawn)	-1%	-2%	3.4µM*	?	3%	-25%
CN(C)/C=N/c1nc2nccc(-c3ccc(F)cc3)n2n1	?	16%	-15%	-7%	-4%	-6%
COc1cc(S(=O)(=O)NCc2ccccn2)c(OC)cc1Cl	4%	-3%	-1%	8%	1%	13%
CCOC(=O)c1ccccc1NC(=O)COC(=O)Cc1ccccc1F	-12%	19%	-2%	1%	.	3%
O/N=C/c1cc(Br)ccc1OCc1ccc(F)cc1	.	.	-25%	13%	.	?
CCC(=O)N(C)CCc1cc2c(c(OC)c1/C=N/NC(=O)c1ccc(Br)cc1)OCO2	-7%	-1%	24µM*	9%	9%	?
COc1ccc(NC(=S)NC(=NS(=O)(=O)c2ccc(Cl)cc2)c2ccccc2)cc1	0%	.	12µM*	17%	.	-19%
NC(N)=NCCC[C@H](N)C(=O)NCC(=O)N[C@@H](CC(=O)O)C(=O)O	-1%	.	.	.	.	8%
Cc1ccc(C(=O)CSc2nnc(-c3ccco3)n2Cc2ccccc2)cc1	-4%	2%	2.7µM*	?	-1%	?
CCc1ccc(C2c3c(n[nH]c3C)C(=O)N2c2ccc(C)cc2)cc1 (stereo not drawn)	1%	.	.	4%	.	-10%
COc1ccc(-c2nc3cnc(N4CCNCC4)nc3n(-c3ccccc3)c2=O)cc1	-21%	.	.	.	.	-3%
O=C(CN1CCCc2ccccc21)NC(=O)NCc1ccccc1	-9%	-5%	-8%	2%	-1%	-13%
CCOc1ccc(C(=O)c2oc3ccccc3c2NC(=O)Cc2coc3cc(C)cc(C)c23)cc1	-7%	.	.	-1%	.	2%
CCC(=O)/C=C1/Sc2ccc(OC)cc2N1CCO	-12%	-4%	13µM*	-21%	-6%	?
COc1ccc(C2=NS(=O)(=O)N(C)C(C(=O)Nc3cc(C)ccc3O)=C2)cc1OC	35µM*!	-3%	-2%	21%	-4%	-4%
N#CC1=C(S)N(c2ccccc2)C(c2ccc(-c3cc(Cl)ccc3Cl)o2)NC1=O (stereo not drawn)	?	6%	?	-9%	-5%	79µM*
CN(C)/C=N/C(=S)Nc1ccc(Cl)c(Cl)c1	3%	-7%	24µM*	-21%	-1%	?
Cn1c(CCNC(=O)c2ccco2)nc2cc(NS(=O)(=O)c3ccccc3)ccc21	-5%	1%	-1%	12%	3.2µM*	-5%
CC(C)C(NC(=O)c1ccccc1F)C(=O)NCc1ccccc1 (stereo not drawn)	-3%	2%	27µM*	1%	1%	?
COc1ccc(C2CC(=O)N3CN(C4CCCCC4)CSC3=C2C#N)c(OC)c1 (stereo not drawn)	-19%	.	.	11%	.	?
CC1(O)C(=O)C=C2C=C(c3ccsc3)OC=C2C1=O (stereo not drawn)	.	.	.	.	.	12%
SMILES	GCN5L2 inh	Mito fusion yeast	PLK1 PBD inh	GLS inh	PKM2 act	VDR inhibitor
S=c1[nH]nc(NCCCN2CCOCC2)s1	?	9%	12µM*	?	-58%	89µM*
CCCCC/C=C\C/C=C\C/C=C\C/C=C\CCCCCC(N)=O	.	.	.	.	.	0%
Cc1ccc(CN(CC2CCCO2)C(=O)CN2C(=O)C(C(C)C)Oc3ccccc32)o1 (stereo not drawn)	-6%	9%	?	-1%	32µM*	?
COC(=O)c1ccc(CSCc2ccc(C(=O)OC)o2)o1	-15%	4%	-29%	0%	.	-24%
Cc1ccc(SC(CC(=O)c2ccc(C)cc2)C(=O)O)cc1 (stereo not drawn)	-4%	0%	?	15%	-6%	20µM*
COc1ccc(N2CC(C(=O)Nc3ccc(S(=O)(=O)Nc4nccs4)cc3)CC2=O)c(OC)c1 (stereo not drawn)	-12%	-4%	-9%	-13%	.	-12%
CC(C)C[C@H]1COc2cc(N3CCC[C@H]3CO)ccc2S(=O)(=O)N1	.	.	-14%	-27%	.	.
CC(C)c1ccc(Nc2nc(Nc3ccc(Cl)cc3)nc(N3CCOCC3)n2)cc1	.	.	.	.	.	6%
O=C(CSc1nnc(-c2ccc(O)cc2)o1)Nc1cccc(O)c1	-8%	-3%	0%	0%	7.9µM*	1%
CCOc1ccc(NC(=O)CNc2cccc(S(=O)(=O)N3CCCCCC3)c2)cc1OCC	-12%	.	-3%	-4%	.	-5%
CCN(CC)C(=O)c1ccc(Nc2nnc(-c3ccc(O)cc3)c3ccccc23)cc1	-4%	0%	0%	10µM*	0%	-10%
CCCN(C(=O)c1c(CC)noc1C)c1c(N)n(Cc2ccccc2)c(=O)[nH]c1=O	2%	3%	1%	5%	.	13%
CCCCN(CCCC)S(=O)(=O)c1ccc(N2CCCC2=O)c([N+](=O)[O-])c1	.	.	15µM*	?	.	?
O=C(Nc1ccc2c(c1)OCO2)c1cc2ncc(Br)cn2n1	-29%	-5%	12µM*	37%	5%	-7%
Cc1ccc(/C=C/C(=O)N2CCN(S(=O)(=O)c3c(C)c(C)cc(C)c3C)CC2)o1	19%	12%	-27%	-12%	3.2µM*	-49%
O=C(COc1ccc(Br)cc1)Nc1nnc(-c2cccnc2)s1	-1%	4%	30µM*	6%	0%	?
COc1ccc(S(=O)(=O)N(C)C)cc1NC(=O)CCCSc1ccccc1	-6%	10%	-4%	-9%	-5%	11%
COC(=O)Nc1ccc([N+](=O)[O-])cc1OC	-2%	-3%	-2%	4%	?	11%
c1ccc(N=c2nc(-c3ccccc3)n(-c3ccccc3)s2)cc1	.	.	.	.	.	-9%
